Assay results as given in PubChem BioAssay AID652256 (National Center for Advancing Translational Sciences (NCATS), 2013).
The list shows a part of the results. Calls of active or inactive are those of the source.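 How the source made its calls: active means a half-inhibiting concentration could be measured and was below 100 µM; inactive means the rest.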

The molecules below were run on Thioredoxin reductase 1 (TXNRD1), rat (assay: qHTS Assay for Inhibitors of Mammalian Selenoprotein Thioredoxin Reductase 1 (TrxR1): DTNB Assay). Settings: purified TrxR1, DTNB reduction, A412.
Description: The selenoprotein thioredoxin reductase (TrxR; EC 1.8.1.9) is a FAD containing homodimeric pyridine nucleotide-disulfide oxidoreductase with many cellular roles. Together with NADPH and its prime substrate thioredoxin (Trx), the enzyme forms the core of the Trx system. The mammalian Trx system exerts a wide spectrum of functions including redox regulation, antioxidant defense, regulation of transcription factors as well as support of cell growth and replication. Many of these functions involve the reduction of Trx, which may subsequently reduce a number of different substrates including ribonucleotide reductase, peroxiredoxins or NFkB. Mammalian TrxR itself also has a broad substrate specificity, reducing both protein and non-protein substrates, including low molecular weight compounds such as dehydroascorbate, lipoic acid, ubiquinone, and juglone. In addition, several drugs in clinical use for anticancer treatment are indeed known to target TrxR1. This orthogonal DTNB assay seeks to further characterize cherry picks. NIH Molecular Libraries Probe Production Network [MLPCN] NIH Chemical Genomics Center [NCGC] MLPCN Grant: MH090846 Assay Provider: Elias Arner, Karolinska Institute
15 nM TrxR1 is reduced by 250 microM NADPH in TE buffer [50 mM Tris-HCl (pH 7.5), 2 mM EDTA] in a 96-well microtiter plate. Compounds are then added and incubated for 30 min at 30 degrees C. During compound incubation, NADPH consumption is followed by the decrease in absorbance at 340 nm using a VersaMax microplate reader (Molecular Devices) to determine substrate potential of the compound. DTNB is subsequently added to a final concentration of 2.5 mM, and the formation of TNB- is followed at 412 nm at 30 degrees C to assess inhibitory activity of the compound.

Potency, active:
O=C(/C=C/c1ccco1)Nc1cccc(-c2nc3ccccc3[nH]2)c1 10300 nM
Cc1ccccc1-c1nc(CS(=O)(=O)CC(=O)N2CCc3ccccc3C2)c(C)o1 292 nM
CC1CCN(C(=O)c2ccc(S(=O)(=O)Cc3cc(F)ccc3F)c([N+](=O)[O-])c2)CC1 317 nM
